# According to PubChem BioAssay AID743279 (National Center for Advancing Translational Sciences (NCATS), 2014):
# In all, about 360,000 compounds went through this assay and about 17,000 (4.7%) were called active. About 5% were inconclusive and are not listed. The list comes from a sample in which actives are over-represented; it also holds similar structures and randomly drawn compounds. Unmarked numbers belong to inactive results. No stated cut-off is given here; in the data, active means activity change below about -50%; inconclusive means mostly about -30% to -49%; inactive means weaker than that.
# Experiment: qHTS for Inhibitors of Inflammasome Signaling: IL-1-beta AlphaLISA Primary Screen
# Conditions: THP-1 LPS/ATP IL-1B secretion, 16 h; at 57.5 µM, active compounds read low
# In short: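 THP-1 cells pretreated 1 hr with compounds (up to 57.5 uM final), then stimulated with LPS (250 ng/mL final) plus ATP (1.25 mM final); secreted IL-1B measured by AlphaLISA after 16 hr, decreased signal indicating inhibition.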
# On the % scale 0 is the no-effect control and ±100 the full control effect.
row,SMILES,activity change
1,COCCNC(=O)/C(C#N)=C/c1cccc(OCc2ccccc2)c1,-8.24%
2,O=C(C1CC1)N1N=C2CCCCC2C1(O)C(F)(F)F (stereo not drawn),-13%
3,COCCN(C(=O)c1ccco1)c1nnc(-c2ccc(OC)cc2)s1,-3.55%
4,COc1cccc(NC(=O)COC(=O)CCOc2ccccc2OC)c1,-1.64%
5,OCCCNc1nccc(-c2cc(Nc3cccc(Cl)c3)ncn2)n1,-1.28%
6,CC1CN(C(=O)c2cccc(NS(=O)(=O)c3ccc(Br)cc3)c2)CC(C)O1 (stereo not drawn),53%
7,CC1(C)CC(=O)C=C(c2ccc(COC(=O)c3cc(F)cc(F)c3)cc2)C1=O,16.9%
8,COCCNC(=O)C(c1ccc(C)o1)N(Cc1cccs1)C(=O)c1snc(C(N)=O)c1N (stereo not drawn),18.9%
9,Cc1cccc(-c2noc(-c3ccc(F)cc3)n2)c1,19.9%
10,CC(OC(=O)CNC(=O)c1ccc(Cl)c([N+](=O)[O-])c1)C(=O)NCc1ccco1 (stereo not drawn),-52.2% (active)
11,CCN(CC)CCCC(C)n1c2nc(=O)[nH]c(=O)c-2nc2cc(Cl)ccc21 (stereo not drawn),-77.2% (active)
12,Cc1ccccc1NC(=O)Cn1cc(C(=O)C2CC2)c2ccccc21,16.9%
13,COc1cc(OC)cc(C2=Cc3ccccc3C(CC(=O)c3ccco3)N2c2ccc(-c3cnc(OC)nc3)cc2)c1 (stereo not drawn),3.59%
14,CC1CCN(S(=O)(=O)c2ccc3c(c2)n(C)c(=O)n3C)CC1,-8.4%
15,Nn1c(SCC(=O)Nc2nccs2)nnc1-c1ccco1,-6.29%
16,Cc1cccc(CN2CCC(CNC(=O)Nc3ccc(F)c(Cl)c3)CC2)c1,-107% (active)
17,CCOc1cc(-c2cc(-c3ccc(OC)cc3)nc(N)c2C#N)ccc1O,-3.59%
18,COc1cccc(CNc2nc3nc4c(c(=O)n3[nH]2)CCC4)c1,-4.67%
19,CCc1nnc(NC(=O)c2cc(S(=O)(=O)N3CCN(CC)CC3)ccc2Cl)s1,18.8%
20,Cc1cn([C@H]2C[C@H](O)[C@@H](CNC(=O)[C@H](N)Cc3cccnc3)O2)c(=O)[nH]c1=O,11.3%

row,SMILES,activity change
1,CCCCc1nc(SCC(=O)Nc2nnc(C(C)C)s2)n[nH]1,10.5%
2,CCN1/C(=C\c2ccc3ccccc3[n+]2CC)Sc2cc(C)ccc21,-99.7% (active)
3,Cc1cc(NC(=O)/C=C/C(=O)N(c2ccccc2C)C(C(=O)NC2CCCC2)c2ccc(F)cc2)no1 (stereo not drawn),-95.1% (active)
4,COc1cc(OC)cc(C(=O)NCCCn2ccnc2)c1,20.1%
5,Cc1ccc2nc(N(CCN(C)C)C(=O)C3=COCCO3)sc2c1,-6.05%
6,CSc1ccccc1NC(=O)CN(C)CC(=O)Nc1ccc(Cl)cc1[N+](=O)[O-],-0.613%
7,COc1ccc2c(c1)CCC/C2=N\OC(=O)c1ccccc1F,-13.5%
8,C=CCn1c2ccccc2c2nnc(SCc3[nH]c(=O)[nH]c3C(=O)CCCCC(=O)OCC)nc21,-80.5% (active)
9,O=C(NCC(F)(F)F)c1ccc(S(=O)(=O)NCCc2ccc3c(c2)OCCO3)cc1,-14.1%
10,C/C(=N\NC(=O)c1ccccc1F)c1ccccn1,-100% (active)
11,Cc1cc(C)cc(N(CC(=O)NC2CCCC2)C(=O)CCC(=O)Nc2cc(C)on2)c1,23.6%
12,Cc1ccc(CNC(=O)Nc2nnc([C@H]3C[C@H](O)[C@@H](CO)O3)s2)cc1,3.84%
13,C=CCNc1scc(-c2ccccc2)[n+]1CC=C,-19.1%
14,CC(=O)OCC(=O)C1(O)CCC2C3CC(C)C4=CC(=O)CCC4(C)C3C(O)CC21C (stereo not drawn),-59.6% (active)
15,CS(=O)(=O)/C(C#N)=C/c1cccn1S(=O)(=O)c1ccc([N+](=O)[O-])cc1,-25.1%
16,O=C1NC[C@H](CCCCN2C[C@H](Cc3ccc(O)cc3)N(CCc3ccccc3)C(=O)C2=O)N(CCc2ccccc2)C1=O,4.59%
17,N/C(=N\OC(=O)Cc1ccc([N+](=O)[O-])cc1)c1ccccn1,-21.1%
18,COc1ccc(-c2ccc3[nH]c4c(c3c2)CCN2C[C@H]3[C@H](C)ON(C)[C@H]3C[C@@H]42)cc1,-18.3%
19,COC(=O)[C@@]12C[C@@H](CC(=O)N3CCC(c4ccccc4)CC3)C(=O)N(Cc3ccccc3)C1=CCC(C)(C)C2,-70.2% (active)
20,COc1cccc(NC(=O)C2(C)CCN2Cc2ccccc2Cl)c1 (stereo not drawn),-11.6%

row,SMILES,activity change
1,CN/C(=C\[N+](=O)[O-])NCCSCc1csc(CN(C)C)n1,0.154%
2,COc1ccc2c(C)c(CCC(=O)NC3CC3)c(=O)oc2c1C,-19.2%
3,COC(=O)C1=CN(c2c(C)cc(C)cc2C)C(N)=C(C#N)C1c1cccc(F)c1 (stereo not drawn),-11.3%
4,CC1(C(=O)NS(=O)(=O)c2cccc(F)c2)CCN1C(=O)Cc1ccc(Cl)cc1Cl (stereo not drawn),-15.9%
5,Cc1nn(-c2ccccc2)c(Cl)c1/C=N/NC(=O)c1nn(C)cc1[N+](=O)[O-],-65.7% (active)
6,C=CCC[C@@H](Cc1ccc(F)cc1)C(=O)O[C@H](CNC(=O)[C@H](CC=C)CC(=O)N(CCO)Cc1ccccc1)c1ccccc1,-58.8% (active)
7,CCOc1cc2ccccc2cc1C(=O)Nc1ccccn1,9.73%
8,COc1ccc(NS(=O)(=O)c2cc(NC(=O)CC(=O)c3ccc([N+](=O)[O-])cc3)ccc2C)cc1,-19.6%
9,COc1ccc(-c2cc(-c3ccc(N)cc3)nc(N)c2C#N)cc1OC,0%
10,CNc1nc(Nc2ccc(C)c(Cl)c2)nc(N)c1[N+](=O)[O-],-21.8%
11,CN(C)C(=S)N=c1ssc(=S)n1Cc1ccco1,1.33%
12,CCNc1c(NS(=O)(=O)c2ccc(C3CCCCC3)cc2)c(=O)oc2ccccc12,29.7%
13,COc1ccccc1Oc1ccc(S(=O)(=O)Nc2cccnc2)cc1,-2.24%
14,COc1cc2c(=O)n(C)c3ccccc3c2cc1OC,-24.4%
15,COc1ccccc1OCC(=O)OCc1cc(-c2ccco2)on1,1.02%
16,O=C(NCc1ccc(F)cc1)c1cc(C2CCCCN2C(=O)C2CCCCC2)on1 (stereo not drawn),-0.0267%
17,O=C(c1ccc(Cl)c(S(=O)(=O)N2CCCCCC2)c1)N1CCN(c2ccc(O)cc2)CC1,-10.9%
18,CCNC(=O)C1(C)CCCN(C(=O)c2ccc3ccccc3n2)C1 (stereo not drawn),-16.3%
